Screening results as filed in PubChem.
PV pol inh: inhibitors of poliovirus RNA polymerase binding and polymerization. % elongation, % (compound at 16.7 µg/mL). AID 588519. P03300. poliovirus polymerase elongation, fluorescence polarization; active compounds read low. hit rate 0.66% among 150,000; in the data active = % elongation below about 90%
Target sequence (P03300 1749-2209 limits assumed): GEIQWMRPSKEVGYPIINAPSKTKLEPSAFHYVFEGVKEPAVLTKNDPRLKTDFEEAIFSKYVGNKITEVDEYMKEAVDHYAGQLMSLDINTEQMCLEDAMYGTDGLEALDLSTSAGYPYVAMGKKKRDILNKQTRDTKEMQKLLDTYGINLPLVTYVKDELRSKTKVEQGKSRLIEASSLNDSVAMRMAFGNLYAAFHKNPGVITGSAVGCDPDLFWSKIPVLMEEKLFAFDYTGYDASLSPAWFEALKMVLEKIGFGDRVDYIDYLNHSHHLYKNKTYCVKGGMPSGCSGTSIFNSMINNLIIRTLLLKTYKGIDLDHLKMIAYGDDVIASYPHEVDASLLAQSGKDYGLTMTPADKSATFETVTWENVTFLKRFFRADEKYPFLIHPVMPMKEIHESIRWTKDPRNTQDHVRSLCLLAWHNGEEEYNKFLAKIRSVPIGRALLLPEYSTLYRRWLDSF
Mtb MbtI inh: blocks the Mycobacterium tuberculosis siderophore enzyme MbtI; P9WFX0; purified MbtI enzyme, fluorescence intensity read-out; inhibition, % (concentration not given with the values); hit rate 0.89% among 100,000; AID 493033; in the data active = inhibition mostly above about 56%, no sharp cut-off; inactive = mostly below about 77%
MenB inh: blocks the Mycobacterium tuberculosis MenB enzyme. AID 540299. MenB enzyme assay, absorbance read-out. inhibition, % (no concentration beside the values). hit rate 0.43% among 100,000. P9WNP5; in the data active = inhibition above about 21%, passing the limit was not always enough
Active calls of the source: *; . = no result given. In the library only some 1.4% were active in any assay of this set; here they are far more common.

SMILES	PV pol inh	Mtb MbtI inh	MenB inh
Nn1c(SCC(=O)NCc2ccc3c(c2)OCO3)nnc1C1CC1	104	81*	14
O=C(C1CC(=O)N(c2ccc(Cl)cc2)C1)N1CCN(Cc2ccc3c(c2)OCO3)CC1 (stereo not drawn)	104	-7	-50
CCOC(=O)c1cc(CC)sc1NC(=O)c1ccco1	104	79	-30
CN1CCN(C(=O)COc2ccccc2O)CC1	104	-6	.
O=C1OC(COc2ccccc2)CN1c1ccccc1 (stereo not drawn)	101	-6	.
Cc1ccc(/C=C2\CC/C(=C\c3ccc(C)o3)C2=O)o1	84	99*	-74
CC(C)(C)C(=O)NCc1ccc2c3c(cccc13)C(=O)N2	97	2	-42
CCN(CC1COc2ccccc2O1)C(=O)c1ccc2c(c1)SC1=NS(=O)(=O)CCN12 (stereo not drawn)	84*	7	-33
FC(F)(F)c1ccccc1NNC(=S)NCCN1CCOCC1	98	71*	-25
COc1ccc(-c2cnn(-c3ccccc3)c2N)cc1OC	101	6	10
COC(=O)c1ccccc1O	102	-8	.
CC(C)(C)NS(=O)(=O)Nc1ccccc1	101	0	36*
c1ccc(CCNc2nc3ccccc3s2)cc1	100	-4	.
CN1/C(=C\C=N\NC(N)=O)C(C)(C)c2ccccc21	121	11	-17
N#Cc1c(-c2ccccc2)no[n+]1[O-]	93*	0	11
O=C(OCN1C(=O)c2ccccc2C1=O)c1ccc(N2CCCC2=O)cc1	102	-12	1
O=C1Nc2ccc(Cl)cc2/C1=C/c1ccc2c(c1)OCO2	105	-9	.
CCC(Sc1nc2c(c(=O)[nH]1)CCC2)C(=O)Nc1cccc(OC)c1 (stereo not drawn)	102	96*	5
COC(=O)CC1c2cc(OC)c(OC)cc2CCN1C(=O)c1cccc(C#N)c1 (stereo not drawn)	103	-12	-4
O=C(O)c1cccc(Nc2nc(-c3cccs3)cs2)c1	.	33	.
CCOc1ccc(C2=C(C(=O)CC)Sc3nncn3N2C(=O)CC)cc1	82*	.	.
O=C1CC(Cc2ccc(Cl)cc2)C(=O)N1Cc1ccccc1 (stereo not drawn)	.	-11	.
CC(Sc1cccc[n+]1[O-])C(=O)NCC1CCCCC1 (stereo not drawn)	100	81*	5
CCCNC(=O)N(C)Cc1ccccc1	106	.	-2
COc1ccc(NC(=O)c2ccco2)cc1NC(=O)C(C)C	102	4	-11
SMILES	PV pol inh	Mtb MbtI inh	MenB inh
c1ccc(-c2csc(NC3CCCCC3)n2)cc1	84*	79	-50
CCOc1ccccc1NC(=O)N1CCOc2ccc(Cl)cc21	104	-6	-22
CCN1C(=O)/C(=C2\SC(=S)N(NC(=O)c3ccccc3)C2=O)c2ccccc21	101	.	-17
COc1ccc([C@H]2[C@@H](C(=O)O)c3ccccc3C(=O)N2Cc2ccc3c(c2)OCO3)cc1	38*	4	6
CC(=O)Nc1ccccc1N	111	.	-16
O=C(O)CSC1=NCCCN1	99	3	1
COC(=O)CSc1nc2ccccc2s1	102	-4	-14
CC(C)c1ccc(O)c(N)c1	103	51	-12
O=C(O)CSC1=NC2CCCCC2N1 (stereo not drawn)	99	3	33*
O=C([C@@H](c1ccccc1)N1Cc2ccccc2C1=O)N1CCN(Cc2ccccc2)CC1	99	4	-25
O=C1NC(=O)C(c2ccccc2)N1 (stereo not drawn)	106	-3	-2
Cc1onc(-c2ccccc2)c1C(=O)N1CCN(S(=O)(=O)c2ccccc2)CC1	102	-12	-11
CC1OS(=O)OC1(c1ccccc1)c1ccccc1 (stereo not drawn)	89*	.	-16
CCCn1c(SCc2c(C)noc2C)nc2ccccc2c1=O	103	14	-19
O=C1OC2(O)c3ccccc3C(=O)N2c2ccccc21 (stereo not drawn)	104	6	-4
CC1SC(=S)N(c2ccccc2)C1=O (stereo not drawn)	97	-20	-29
CCOC(=O)c1c(-c2ccc(C)cc2)csc1NC(=O)c1cc(-c2ccc(Cl)cc2)on1	102	.	.
CCOc1ccc([C@@H]2[C@H](C(=O)O)c3ccccc3C(=O)N2Cc2ccccc2)c(O)c1	69*	3	9
CSc1nnc(C2CCCN(C(=O)N(c3ccccc3)c3ccccc3)C2)n1C (stereo not drawn)	101	-8	-32
CCNc1nc(NCC)nc(NCCO)n1	99	-14	32*
O=C(Nc1nc(-c2ccc3c(c2)CCN3C(=O)C2CCCCC2)cs1)c1ccco1	96	22	11
COc1ccc(CCNc2nc(Cl)nc(N3CC4CC(C3)c3cccc(=O)n3C4)n2)cc1OC (stereo not drawn)	104	.	-11
COCCNCc1ccccc1	110	-5	-3
O=c1/c(=C\c2ccccc2)sc2nc3ccccc3n12	97	29	.
O=C(/C=C/C(=O)N1CCOCC1)Nc1nccs1	100	-2	-26
SMILES	PV pol inh	Mtb MbtI inh	MenB inh
CNC(=O)C1C2C=CC3(O2)C1C(=O)N(C1CC1)C3C(=O)NCc1ccc(OC)cc1 (stereo not drawn)	102	-4	48*
Cc1c(Cl)sn(-c2ccc(Cl)cc2)c1=O	101	101*	7
CCOC(=O)c1c(NC(=O)c2cc(-c3cccc(OC)c3)on2)sc(C)c1C	102	46	-8
C=CCNc1oc(COc2cccc(Cl)c2)nc1C#N	102	-2	-25
Cc1ccc(NC(=O)NC2CC2)cc1C	100	2	-4
C=CCS(=O)(=O)c1nc2ccccc2s1	98	8	4
O=C1c2ccccc2C(=O)N1CSc1n[nH]c(-c2ccccc2Br)n1	96	11	-18
N[C@@H]1C[C@H]1c1ccccc1	99	6	36*
CC1=CC(=O)C=C(C)C1=NS(=O)(=O)c1ccccc1	103	96*	-11
CO[C@H]1C[C@@H]2CC[C@@H](C)[C@@](O)(O2)C(=O)C(=O)N2CCCC[C@H]2C(=O)O[C@H](C(C)CC2CC[C@@H](O)[C@H](OC)C2)CC(=O)[C@H](C)/C=C(\C)[C@@H](O)[C@@H](OC)C(=O)[C@H](C)C[C@H](C)/C=C/C=C/C=C/1C (stereo partly drawn)	99	-6	-17
CCN1C(=O)N(c2ccc(C)c(Cl)c2)S(=O)(=O)c2ccccc21	100	-6	0
Cc1ccccc1Cn1c(-c2cccs2)noc1=O	102	-5	-14
O/N=C/c1c(O)ccc2ccccc12	98	-49	32*
Cc1ccc(NC(=O)Sc2ccc(Cl)cc2)cc1	96	57*	-13
C=CCN1C(=O)NC(=O)/C(=C\c2ccc(O)c(O)c2)C1=O	101	20	-50
Cc1cc(CCN)c(C)n1-c1ccccc1	105	-1	-28
N#CCn1ccn(-c2ccc(F)c(Cl)c2)c(=O)c1=O	103	-9	-13
N#CC1C(=O)Nc2nc(N)[nH]c(=O)c2C1c1ccc(F)cc1 (stereo not drawn)	101	16	7
CCOC(=O)c1c(NC(=O)c2ccccc2C)sc2c1CCCC2	84*	.	.
NC(=O)COc1ccc(S(=O)(=O)N2CCc3ccccc32)cc1	98	-1	6
CC1Cc2ccccc2N1C(=O)c1ccc(Cl)cc1 (stereo not drawn)	103	-8	-27
CCCCC1(CO)C(=O)N(c2ccccc2)N(c2ccccc2)C1=O	103	-8	11
Cc1nnc(SCc2ccc(C#N)cc2)n1C1CC1	99	-6	-7
CC(=O)NCc1ccc(C(=O)COC(=O)c2ccc(S(=O)(=O)N3CCCCCC3)cc2)o1	100	-9	-3
COc1ccc(CCNC(=O)c2ccc3c(c2)N(Cc2ccccc2)C(=O)c2ccccc2S3=O)cc1OC (stereo not drawn)	-15*	.	.
